Assay results published in PubChem BioAssay (NCI).
This is part of a sample that, as a whole, favours compounds with a hit. Of some 79,000 tested, about 15% had one in any assay. Calls of active or inactive are those of the source. No stated cut-off is given here; in the data, active means growth inhibition above about 70%; inactive means the rest.

experiment: NCI Yeast Anticancer Drug Screen. Data for the bub3 strain (AID 167); conditions: S. cerevisiae bub3 mutant strain, at 50.0 µM, active compounds read high
How it was run: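 Steps: expose the mutant yeast strain to compound; grow alongside vehicle-treated cultures; measure growth; express inhibition against the vehicle cultures.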

SMILES | growth inhibition
CCCCC1CC(c2ccc(Cl)cc2)=NO1 (stereo not given) | 3.75% (inactive)
OC1C(O)C2CC1C1C2C2(Cl)CC1(Cl)C(Cl)=C2Cl (stereo not given) | -6.1% (inactive)
BrCCC[n+]1ccc2ccccc2c1-c1nccc2ccccc12 | 5.05% (inactive)
CCOC(=O)c1ccc(NC(=O)Nc2cc(Cl)ccc2OC)cc1 | 34% (inactive)
CC1(C)CC(C(N)=O)C(=O)O1 (stereo not given) | 5.1% (inactive)
CCCCCCCN(CCCCCCC)CC(O)c1c(OC)c2ccccc2c2ccccc12 (stereo not given) | 24.9% (inactive)
C/C=C/C(=O)Oc1ccccc1/C=C/C(=O)CCCCCC | 10.9% (inactive)
CCCCCCCCCCCCCCCCCCOC(=O)c1cccnc1 | 23.8% (inactive)
O=NNc1ccc(Sc2ccccc2)cn1 | -31.6% (inactive)
CCOC(=O)C(=O)Cc1ccccn1 | 8.85% (inactive)
CCNC(=O)c1ccccc1C(=O)c1ccccc1 | -0.75% (inactive)
CCOc1ncc(C(O)c2ccc(F)cc2)c(OCC)n1 (stereo not given) | 11.4% (inactive)
CCOC(=O)Nc1cccc(Cl)c1 | -7.35% (inactive)
COc1ccc(-c2c3nc(c(-c4ccc(OC)cc4)c4[n-]c(c(-c5ccc(OC)cc5)c5nc(c(-c6ccc(OC)cc6)c6[n-]c2c2ccccc62)-c2ccccc2-5)c2ccccc42)-c2ccccc2-3)cc1.[Zn+2] | 16.6% (inactive)
COc1ccc(C(CN)c2ccc(N)cc2)cc1 (stereo not given) | -13.4% (inactive)
Cc1ccc(-c2cn3c(nc4ccccc43)c(-c3ccccc3)n2)cc1 | -26.1% (inactive)
COc1ccc(/C=[N+](\[O-])[C@H](COCc2ccccc2)c2ccccc2)cc1 | 6.6% (inactive)
COc1ccc(C)c2c1CCCC2 | -6.8% (inactive)
CCOC(=O)/N=c1/nc(N(C)C)ss1 | -9.4% (inactive)
O=C1OC(c2ccccc2)=N/C1=C/c1c(-c2ccccc2)c(-c2ccccc2)c2n1CCC2 | -4.45% (inactive)

SMILES | growth inhibition
Nc1ccccc1C(=O)ONC(=O)c1ccccc1 | 99.3% (active)
CCN(CC)S(=O)(=O)c1ccc(S(C)(=O)=O)cc1 | 8.35% (inactive)
CC(C)CC(=O)c1ccc2ccccc2c1O | -14.2% (inactive)
O=S(O)OS(=O)O | 18.9% (inactive)
Cc1cccc(-c2nc(N)nc(N)n2)c1 | 7% (inactive)
C(=N\N1CCN(/N=C/c2ccc3ccccc3n2)CC1)/c1ccc2ccccc2n1 | 1.5% (inactive)
CN(C1CCCCC1)S(=O)(=O)c1ccc(N)cc1 | 5.25% (inactive)
C=CCC12CC(COc3ccccc3C(N)=O)OC1=Nc1ccccc1NC2=O (stereo not given) | 0.8% (inactive)
COc1ccccc1NC(=O)CC(=O)n1nc(-c2ccccc2)c(N=Nc2ccccc2[N+](=O)[O-])c1-c1ccccc1 | 25.3% (inactive)
Nc1nc(N)c2nc(-c3ccc(N(CCO)CCO)cc3)c(N)nc2n1 | 3.15% (inactive)
CCOC(=O)/C(I)=C/c1cc(OC)c(OC)c(OC)c1 | 28.2% (inactive)
CCCCOCCOCCOS(=O)(=O)c1ccc(C)cc1 | 10.2% (inactive)
COC1(OC)CC2OC1C1N=NN(C(=O)OC(C)(C)C)C21 (stereo not given) | 16.8% (inactive)
COc1ccc(C2(C)OCCCC2([NH-])C[NH-])cc1.[Cl][Pt+2][Cl] (stereo not given) | -0.4% (inactive)
COC(=O)/C=C/c1ccccc1 | -27.9% (inactive)
Cn1cc(C(=O)C2CCCCC2)ccc1=O | -14.2% (inactive)
O=Cc1cc2ccccc2c2ccccc12 | 0.2% (inactive)
CCCC1=C(c2ccc(OC)cc2)Cc2cc(OC)ccc21 | 2.1% (inactive)
O=C(NCCCCCCNC(=O)C1CCCNC1)C1CCCNC1 (stereo not given) | 15.4% (inactive)
CC(C)NC(N)=O | 2.35% (inactive)

experiment: NCI Yeast Anticancer Drug Screen. Data for the mlh1 rad18 strain (AID 175); conditions: S. cerevisiae mlh1 rad18 strain growth inhibition; at 50.0 µM; active compounds read high
How it was run: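 Genetically defined yeast (DNA repair-deficient) exposed to compounds; growth inhibition determined relative to vehicle.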

SMILES | growth inhibition
CCCCC1CC(c2ccc(Cl)cc2)=NO1 (stereo not given) | 20.2% (inactive)
OC1C(O)C2CC1C1C2C2(Cl)CC1(Cl)C(Cl)=C2Cl (stereo not given) | 14.3% (inactive)
BrCCC[n+]1ccc2ccccc2c1-c1nccc2ccccc12 | 49.5% (inactive)
CCOC(=O)c1ccc(NC(=O)Nc2cc(Cl)ccc2OC)cc1 | 19.7% (inactive)
CC1(C)CC(C(N)=O)C(=O)O1 (stereo not given) | -2.4% (inactive)
CCCCCCCN(CCCCCCC)CC(O)c1c(OC)c2ccccc2c2ccccc12 (stereo not given) | 93.7% (active)
C/C=C/C(=O)Oc1ccccc1/C=C/C(=O)CCCCCC | 10.9% (inactive)
CCCCCCCCCCCCCCCCCCOC(=O)c1cccnc1 | 27.3% (inactive)
O=NNc1ccc(Sc2ccccc2)cn1 | 10.6% (inactive)
CCOC(=O)C(=O)Cc1ccccn1 | -13.2% (inactive)
CCNC(=O)c1ccccc1C(=O)c1ccccc1 | 11.5% (inactive)
CCOc1ncc(C(O)c2ccc(F)cc2)c(OCC)n1 (stereo not given) | 0.3% (inactive)
CCOC(=O)Nc1cccc(Cl)c1 | 22.1% (inactive)
COc1ccc(-c2c3nc(c(-c4ccc(OC)cc4)c4[n-]c(c(-c5ccc(OC)cc5)c5nc(c(-c6ccc(OC)cc6)c6[n-]c2c2ccccc62)-c2ccccc2-5)c2ccccc42)-c2ccccc2-3)cc1.[Zn+2] | -22.1% (inactive)
COc1ccc(C(CN)c2ccc(N)cc2)cc1 (stereo not given) | -5.05% (inactive)
Cc1ccc(-c2cn3c(nc4ccccc43)c(-c3ccccc3)n2)cc1 | -45% (inactive)
COc1ccc(/C=[N+](\[O-])[C@H](COCc2ccccc2)c2ccccc2)cc1 | 4.3% (inactive)
COc1ccc(C)c2c1CCCC2 | -14.5% (inactive)
CCOC(=O)/N=c1/nc(N(C)C)ss1 | -5.05% (inactive)
O=C1OC(c2ccccc2)=N/C1=C/c1c(-c2ccccc2)c(-c2ccccc2)c2n1CCC2 | 18.6% (inactive)

SMILES | growth inhibition
Nc1ccccc1C(=O)ONC(=O)c1ccccc1 | 99.3% (active)
CCN(CC)S(=O)(=O)c1ccc(S(C)(=O)=O)cc1 | -14.2% (inactive)
CC(C)CC(=O)c1ccc2ccccc2c1O | 5.95% (inactive)
O=S(O)OS(=O)O | -13.3% (inactive)
Cc1cccc(-c2nc(N)nc(N)n2)c1 | 22.4% (inactive)
C(=N\N1CCN(/N=C/c2ccc3ccccc3n2)CC1)/c1ccc2ccccc2n1 | 32.4% (inactive)
CN(C1CCCCC1)S(=O)(=O)c1ccc(N)cc1 | 24.5% (inactive)
C=CCC12CC(COc3ccccc3C(N)=O)OC1=Nc1ccccc1NC2=O (stereo not given) | -5.05% (inactive)
COc1ccccc1NC(=O)CC(=O)n1nc(-c2ccccc2)c(N=Nc2ccccc2[N+](=O)[O-])c1-c1ccccc1 | 15.5% (inactive)
Nc1nc(N)c2nc(-c3ccc(N(CCO)CCO)cc3)c(N)nc2n1 | -15.9% (inactive)
CCOC(=O)/C(I)=C/c1cc(OC)c(OC)c(OC)c1 | 19.9% (inactive)
CCCCOCCOCCOS(=O)(=O)c1ccc(C)cc1 | 13.9% (inactive)
COC1(OC)CC2OC1C1N=NN(C(=O)OC(C)(C)C)C21 (stereo not given) | 31.4% (inactive)
COc1ccc(C2(C)OCCCC2([NH-])C[NH-])cc1.[Cl][Pt+2][Cl] (stereo not given) | 9.45% (inactive)
COC(=O)/C=C/c1ccccc1 | 19.4% (inactive)
Cn1cc(C(=O)C2CCCCC2)ccc1=O | -19.3% (inactive)
O=Cc1cc2ccccc2c2ccccc12 | -4.9% (inactive)
CCCC1=C(c2ccc(OC)cc2)Cc2cc(OC)ccc21 | 9% (inactive)
O=C(NCCCCCCNC(=O)C1CCCNC1)C1CCCNC1 (stereo not given) | 12.8% (inactive)
CC(C)NC(N)=O | 16.4% (inactive)
